Screening data as filed in PubChem BioAssay.
Shown are actives, neighbours in structure and some others; about 1.5% of the full set was active somewhere.
EBV gp42 block: EBV gp42 inhibition | inhibition, % (tested at 21.74 µM) | hit rate 0.42% among 220,000 | Fluorescence polarization binding assay, mP read-out; in the data active means inhibition above about 50%
MEX-5 binding: C. elegans MEX-5 TCR-2 RNA binding activity | activity score (negative = inhibition of binding), % at 10 µM | Q9XUB2 | MEX-5/FITC-TCR2 RNA binding, fluorescence polarization; hits give low values | hit rate 0.38% among 300,000 | AID 1832;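 active means inhibition past about -25% in most replicates, and total fluorescence under double the plate's negative control median, limit read from the data; inconclusive means replicates evenly split on the limit, or fluorescence at least double controls; inactive means too little inhibition in most replicates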;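 further: 0% = DMSO and -100% = 5 µM competing unlabeled TCR2 RNA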
GLD-1 RNA inh: GLD-1-TGE RNA interaction inhibition (C. elegans); Q17339; purified GLD-1 + fluorescein TGE RNA, fluorescence polarization; inhibition, % at 5.96 µM; hit rate 0.44% among 320,000; AID 2280;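 active means percent inhibition above a per-plate cutoff, the plate mean of test compounds plus 3 SD, cut at about 30% in these data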;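 further: 0% = DMSO wells with GLD-1 and probe and 100% = wells lacking GLD-1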
Target sequence (Q17339 whole entry, looked up): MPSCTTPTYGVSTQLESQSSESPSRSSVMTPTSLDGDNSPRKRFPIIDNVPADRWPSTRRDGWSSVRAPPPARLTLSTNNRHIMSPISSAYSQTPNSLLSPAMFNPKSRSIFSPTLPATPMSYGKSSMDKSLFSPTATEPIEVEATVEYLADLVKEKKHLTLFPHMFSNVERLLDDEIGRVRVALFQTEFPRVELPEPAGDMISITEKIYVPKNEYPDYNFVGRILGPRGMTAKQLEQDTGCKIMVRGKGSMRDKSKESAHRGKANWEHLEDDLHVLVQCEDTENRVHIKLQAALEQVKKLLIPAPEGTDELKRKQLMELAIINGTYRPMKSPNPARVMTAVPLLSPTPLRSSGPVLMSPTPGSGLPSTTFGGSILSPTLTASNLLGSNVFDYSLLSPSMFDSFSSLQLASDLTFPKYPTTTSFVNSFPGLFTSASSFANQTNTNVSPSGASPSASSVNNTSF
Bcl-xL primary: Bcl-xL (human) inhibition | AID 2129 | inhibition, % at 10.9 µM | Q07817 | GST-Bcl-xL / FITC-Bim BH3 peptide fluorescence polarization | hit rate 0.7% among 320,000;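 active means inhibition above the mean of all tested compounds plus 3 SD, cutoff set per campaign, cut at about 30% in these data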;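 further: 0% = DMSO wells and 100% = unlabeled Bim-BH3 peptide competitor; inhibitors lower millipolarization by displacing the labeled peptide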
MCL1 BIM primary: MCL1-BIM-BH3 interaction inhibition (human) | inhibition, % at 10.9 µM | Q07820 | AID 2057 | GST-MCL1 / FITC-Bim-BH3 fluorescence polarization | hit rate 0.68% among 320,000;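 active means inhibition above the mean inhibition of all tested compounds plus 3 SD, set per campaign, cut at about 40% in these data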;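 further: 0% = DMSO wells and 100% = unlabeled Bim-BH3 peptide control; higher means more loss of mP so more displacement of Bim peptide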
eLon inh: inhibits E. coli Lon protease; AID 602123; inhibition, % at 7.94 µM; purified E. coli Lon protease, fluorescence polarization; hit rate 0.42% among 360,000; P0A9M0; in the data active means inhibition above about 13%, passing the limit was not always enough;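 further: 0% = enzyme with probe and DMSO and 100% = no enzyme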
Numbers without * were called inactive; ? = inconclusive; · = no result given; + = active, no number.

SMILES	EBV gp42 block	MEX-5 binding	GLD-1 RNA inh	Bcl-xL primary	MCL1 BIM primary	eLon inh
C/C=C/COc1nc2c(c(=O)n(C)c(=O)n2C)n1C	-8.4	-0.9	1.4	10.2	7.5	-0.2
O=C(Nc1nnc(-c2ccccc2Cl)o1)c1cc2cc([N+](=O)[O-])ccc2s1	67.6*	·	·	·	·	·
CCCN(CC(=O)Nc1ccccc1C)C(=O)C1CC(=O)N(c2ccc(CC)cc2)C1 (centres undefined)	·	·	1.7	3.5	0.5	-4.5
COc1cc(O)c(C(C)=O)c(OC)c1	·	·	·	·	·	4.1
COc1cccc(N2CCN(C3CC(=O)N(c4ccc(F)c(Cl)c4)C3=O)CC2)c1 (centres undefined)	0.5	-3.5	-6.7	7.4	0.6	5.1
Cc1c(NC(=S)NC(NC(=O)C(C)C)C(Cl)(Cl)Cl)c(=O)n(-c2ccccc2)n1C (centres undefined)	1.9	-3.4	-4.9	3.4	6.4	-6.2
CCOc1ccc(CCN2CN(C3CCCCC3)CNC2=S)cc1OCC	-5.0	1.2	3.7	3.0	3.5	1.7
COC(=O)CCC(=O)OC1(C)C(=O)C2=CN(CCc3ccccn3)C(c3ccc(OC)cc3)=CC2=C(Br)C1=O (centres undefined)	·	?	30.4	36.5*	40.0*	-4.2
O=C(NN1C(=O)/C(=C/c2cc([N+](=O)[O-])ccc2O)SC1=S)c1ccccc1O	·	-11.1	-6.7	4.6	55.2*	·
CCN(C(=O)C1CCCN(c2ncnc3c2nc2n3CCCCC2)C1)c1cccc(Cl)c1 (centres undefined)	·	-0.2	4.2	7.7	4.8	-2.3
CCOC(=O)N1CCN(C(=O)c2cc(S(=O)(=O)N3CCc4ccccc43)ccc2OC)CC1	·	0.3	-10.8	-1.6	-6.2	2.0
CCCn1c(O)c(N=Nc2ccc3ccccc3n2)c2ccccc21	62.6*	-7.8	1.6	-3.6	-8.1	-9.9
COc1ccc(NC(=O)Nc2c(O)ccc3ccccc23)cc1	·	-0.5	-2.6	30.3*	21.9	4.6
CC1=C(C#N)C(=O)N(C2CCS(=O)(=O)C2)C(=O)/C1=C\c1ccc(C)o1 (centres undefined)	117.9*	?	-9.9	30.4*	51.5*	·
Cc1nc2nc(-c3ccc(Cl)cc3)cn2nc1C	-11.3	-18.6	-3.6	-0.3	-12.6	-18.2
CCN1C(=O)c2cccc3c(Cl)ccc(c23)C1=O	6.7	-0.4	3.2	4.3	4.5	-9.5
O=C(Cn1cnc2sc(-c3ccccc3)cc2c1=O)NCc1ccccc1	9.8	0.0	4.8	0.2	13.0	-2.8
CC(=O)Nc1ccc(/C=C/C(=O)c2ccc3c(c2)OCCO3)cc1	·	-53.3*	0.7	1.1	-5.8	-7.8
Cc1ccc2nc3sc(C(=O)N4CCCc5ccccc54)c(N)c3cc2c1	45.8	-34.8*	-18.5	-7.7	-23.9	-56.9
COc1ccc2nc3ccccc3nc2c1	31.8	-2.6	27.1	35.3*	36.3	8.5
CC(=O)C1=C(C)OC(N)=C(C#N)C1c1ccncc1 (centres undefined)	-2.1	-7.3	17.6	30.3*	41.5*	-5.6
Cc1ccc(S(=O)(=O)N(C)Cc2ccc(C(=O)NN=C3C4CC5CC(C4)CC3C5)cc2)cc1	-2.3	0.6	2.5	-0.4	5.1	0.2
Cc1ccc2c(c1)[C@H]1[C@H](CO2)[C@H](c2ccccc2)[C@]2(C)C(=O)N(Cc3ccc(Cl)cc3)CC(=O)N12	·	·	-3.6	-5.3	-8.9	-4.5
Cc1ccc(S(=O)(=O)N2CCCN(C)c3nc4ccccc4nc32)cc1	·	·	18.3	37.9*	32.4	-4.4
O=C(NCCCC(NC(=O)OCc1ccccc1)C(=O)O)OCc1ccccc1 (centres undefined)	·	-1.0	-9.0	-0.8	1.6	3.6
SMILES	EBV gp42 block	MEX-5 binding	GLD-1 RNA inh	Bcl-xL primary	MCL1 BIM primary	eLon inh
C#Cc1ccc(CN2CCC(N3CCC(C(=O)NCc4ccccn4)CC3)CC2)cc1	·	-0.5	-10.2	0.7	-1.6	-3.0
Cc1ccccc1Nc1ncccc1C(=O)N1CCOCC1	-28.2	0.8	-2.2	-1.1	-1.2	56.5*
CCOc1ccccc1/C=C(/NC(=O)c1ccccc1)C(=O)NC(C)c1ccccc1 (centres undefined)	-1.0	-7.2	1.8	4.0	-1.5	-9.6
Clc1ccc2[nH]c(-c3ccccc3)cc2c1	7.3	-1.1	3.9	+	2.4	-6.4
COc1ccc(N/C=C\C(=O)c2ccc(C)cc2)cc1OC	-12.8	-47.8*	-9.3	-0.4	-1.8	-3.2
CCCc1cc(=O)[nH]c(SCC(=O)c2c(N)n(C3CC3)c(=O)[nH]c2=O)n1	·	·	0.9	4.7	4.9	0.7
COc1ccc(NC(=O)N2CCN(C(=O)c3ccco3)CC2)c(OC)c1	·	0.2	0.9	-1.9	4.6	5.0
COc1ccc(C=NCCC2(O)CC(C)N(C)CC2C)cc1 (centres undefined)	-5.2	-10.2	7.4	31.2*	41.1*	4.2
